The supplement of paper PMC3334620
Over roughly 33,000 sequences, “E-score (-0.5 to 0.5)” has its median near -0.035; the highest 2% begin near 0.35. This is one part of a sample in which the highest values are shown more often than they occur.

Target: T1, Pdr3 (UniProt P33200)
T1 sequence: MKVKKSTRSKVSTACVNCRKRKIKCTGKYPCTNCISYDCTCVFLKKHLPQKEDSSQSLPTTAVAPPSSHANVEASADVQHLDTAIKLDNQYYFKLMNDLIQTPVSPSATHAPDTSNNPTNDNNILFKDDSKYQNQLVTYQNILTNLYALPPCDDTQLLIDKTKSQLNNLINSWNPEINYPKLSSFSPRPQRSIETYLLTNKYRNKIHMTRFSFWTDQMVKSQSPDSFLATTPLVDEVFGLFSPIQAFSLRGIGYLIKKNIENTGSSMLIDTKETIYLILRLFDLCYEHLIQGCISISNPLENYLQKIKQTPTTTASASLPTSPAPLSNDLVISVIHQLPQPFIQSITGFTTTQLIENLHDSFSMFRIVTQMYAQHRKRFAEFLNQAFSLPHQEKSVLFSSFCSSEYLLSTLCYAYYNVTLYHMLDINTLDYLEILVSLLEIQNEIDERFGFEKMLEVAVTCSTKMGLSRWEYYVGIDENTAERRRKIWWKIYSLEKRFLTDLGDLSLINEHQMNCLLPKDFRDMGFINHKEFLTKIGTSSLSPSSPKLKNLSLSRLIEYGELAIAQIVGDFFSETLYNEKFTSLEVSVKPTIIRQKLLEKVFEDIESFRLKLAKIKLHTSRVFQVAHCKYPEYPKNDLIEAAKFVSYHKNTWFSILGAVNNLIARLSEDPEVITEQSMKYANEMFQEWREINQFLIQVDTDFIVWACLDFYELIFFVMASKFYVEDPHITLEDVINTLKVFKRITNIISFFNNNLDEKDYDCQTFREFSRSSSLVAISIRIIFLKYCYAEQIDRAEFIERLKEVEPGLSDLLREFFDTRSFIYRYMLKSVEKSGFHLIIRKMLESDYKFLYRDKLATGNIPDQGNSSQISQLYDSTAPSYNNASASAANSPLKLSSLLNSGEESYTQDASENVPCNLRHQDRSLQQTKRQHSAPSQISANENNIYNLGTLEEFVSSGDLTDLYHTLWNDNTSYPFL
Test: PBM E-score (8-mer binding enrichment) (E-score (-0.5 to 0.5)); higher = stronger / more preferred TF binding
Details: protein concentration: 200 nM; construct: GST-full length
Protocol: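 Universal 'all 10-mer' protein binding microarrays (Agilent AMADID 015681) probed with GST-tagged S. cerevisiae TFs (full-length or DBD) made by in vitro transcription/translation (PURExpress), about 100-200 nM. Bound TF was detected with fluorescent anti-GST. Each ungapped 8-mer (which stands for itself and its reverse complement) is scored by the PBM enrichment score (E-score), a modified Wilcoxon-Mann-Whitney statistic from -0.5 to +0.5, computed with the Universal PBM Analysis Suite. Scale: above 0.35 generally sequence-specific binding.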

Sequence | PBM E-score
AATCGGTA | -0.0123
GAGCCGGA | 0.362
ACCGGAAA | 0.405
ATCCGGAA | 0.464
AAACGGAG | 0.184
TTGGGAAA | 0.0633
CCGCTCCG | 0.378
CCCGTGGC | 0.233
ATGTCCGC | 0.223
CCGAGAAA | 0.357
CTAGAACA | 0.0618
AGTCCGCC | 0.324
CCGGGGCA | 0.235
CGCGGACC | 0.437
CATACCCC | 0.0622
ATCGTTAA | 0.00324
AAACCATT | -0.226
AGCCGGGC | 0.137
TATTCTAA | 0.0298
GAAACTCC | 0.0961
CCGAAAGC | 0.136
GCGGAACC | 0.482
GGGATCCA | 0.222
AGCTCCGC | 0.287

Sequence | PBM E-score
GGTCCGTA | 0.293
AGGCGCCG | 0.161
CGGAACTC | 0.452
ACGTTCCA | 0.0623
CACTCATG | -0.257
CGCGAAAC | -0.00744
GGCGGTAA | 0.326
CTCGGACC | 0.359
CGCGGACG | 0.342
CGGTGTAC | -0.0705
ACGCCGGG | 0.251
CCGGCGGA | 0.449
CCACCCCG | 0.165
AAATTCCC | 0.144
ATCTCCGC | 0.292
ATCCGGTG | 0.35
ATTCACCG | 0.254
CGATCCCC | 0.0699
GAGGTCAC | -0.0512
CGATCCCA | 0.067
CATTCCGA | 0.421
ACGGCCGA | 0.293
AGTTCTAA | 0.00941
ACGGGCCA | 0.117

Sequence | PBM E-score
AAGTGTGT | -0.187
ATAAGCAG | -0.127
ATACCGCC | 0.212
CGTCCGTA | 0.176
CGCGGGGA | 0.393
ACTGGGCT | 0.0297
ACCCGGTA | 0.215
CCTAGTCG | -0.23
ATGCCGCG | 0.346
CCACGGGA | 0.325
ATTACGGA | 0.361
CGTCCGTC | -0.0265
ACGCGGCG | 0.209
AACGGATC | 0.367
AAGACTAC | -0.188
CACTCGCG | 0.0224
AGCCGGTA | 0.199
AATGGAAG | 0.0364
GGCTCGGA | 0.338
CATGTTTA | -0.0824
ATACGAAA | 0.182
AGCAGATC | -0.0743
GGGCGGGA | 0.35
ATTCCGGC | 0.448

Sequence | PBM E-score
TCCGGAGA | 0.44
AACGGGAC | 0.217
GCCATTAC | 0.137
GGTGCGCA | 0.191
ACACGGAG | 0.284
ATCGGTTC | 0.192
TGGATCAA | -0.168
CGGATCAG | 0.334
AAGGAAAT | 0.00091
AATTAGCA | 0.103
ATGGAAAG | 0.0226
ACGGATCT | 0.271
CGGAACTA | 0.473
GATGGAAC | 0.06
AGGGAATC | 0.00236
GAGACTCA | -0.204
CACAGAGG | -0.0837
ATCCCAGA | -0.204
ACGAATAT | 0.0203
CCACCGGG | 0.257
TCGCGGCA | 0.174
TAATGCAA | -0.241
